Data: PubChem BioAssay AID1209 (Sanford-Burnham Center for Chemical Genomics, 2008)
Hit rate of the full screen: of about 190,000 compounds, about 810 (0.43%) were called active. The sample as a whole holds a higher share of actives than the screen did. Unmarked numbers belong to inactive results. No stated cut-off is given here; in the data, active means inhibition above about 50%; inactive means the rest.

The compounds below were run against Mannose-6-phosphate isomerase (Homo sapiens) (UniProt P34949) (assay: inhibitors of human PMI, primary screen, biochemical, fluorescence intensity, coupled assay (AID 1209;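 further: plate controls were DMSO vehicle for no effect and wells lacking substrate for full effect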)). Details: purified PMI enzyme, at 20 µM, hits give high values.
Mannose-6-phosphate isomerase (Homo sapiens), sequence (P34949 whole entry, looked up): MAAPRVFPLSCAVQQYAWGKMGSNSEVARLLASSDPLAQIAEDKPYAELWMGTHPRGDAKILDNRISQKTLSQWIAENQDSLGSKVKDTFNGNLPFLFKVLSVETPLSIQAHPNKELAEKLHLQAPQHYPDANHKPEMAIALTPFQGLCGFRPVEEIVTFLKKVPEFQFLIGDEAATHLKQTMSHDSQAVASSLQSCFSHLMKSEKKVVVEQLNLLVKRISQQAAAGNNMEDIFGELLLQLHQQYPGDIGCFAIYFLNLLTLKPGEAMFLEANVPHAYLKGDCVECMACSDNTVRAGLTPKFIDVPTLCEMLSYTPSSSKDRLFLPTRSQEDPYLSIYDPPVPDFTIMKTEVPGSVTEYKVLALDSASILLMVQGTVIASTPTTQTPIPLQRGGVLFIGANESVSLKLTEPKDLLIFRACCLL

Compared with `Cc1ccccc1-c1nnc(NC(=O)c2cc3ccccc3oc2=O)s1`, `O=C(Nc1nc2c(s1)CCCC2)c1nn(Cc2ccccc2)c(=O)c2ccccc12` is higher in inhibition: -1.2% for the first, 0.4% for the second.

Compared with `CCN(CC)Cc1c(O)ccc2c(=O)c(-c3ccc4c(c3)OCCO4)coc12`, `Cc1ccc(-c2nnc(CSc3nc4cc5c(cc4cc3C)OCO5)o2)cc1` is higher in inhibition: 5.6% for the first, 15.5% for the second.

First: COC1OC(COC(=O)CNC(=O)OC(C)(C)C)C(O)C(O)C1O (centres undefined)
Second: COC(=O)c1c(NC(=O)C2CC=CCC2C(=O)O)sc(C(N)=O)c1C (centres undefined)
The inhibition of the first is lower: -0.1% for the first, 7.3% for the second.

Going from `CC(C)CC(C(=O)NC1CCCC1)N(Cc1cccs1)C(=O)c1snc(C(N)=O)c1N` (centres undefined) to `CCC(C(=O)NC1CCCCC1)N(Cc1cccs1)C(=O)c1snc(C(N)=O)c1N` (centres undefined), the inhibition falls from 13% to 3.9%.

Going from `CCOC(=O)COc1ccc(S(=O)(=O)NCC2CCCO2)cc1` (centres undefined) to `CCCNS(=O)(=O)c1ccc(OCC(=O)Nc2ccccc2F)cc1`, the inhibition rises from -1.8% to -1.4%.

Going from `COc1cccc(OCc2nc(-c3cccc([N+](=O)[O-])c3)no2)c1` to `COc1ccccc1OCc1nc(-c2cccc([N+](=O)[O-])c2)no1`, the inhibition falls from 4.9% to 2.9%.

First: CC(=O)c1cnc(-c2ccccc2Cl)s1
Second: CC(=O)N(NC(=O)c1ccc(C)cc1)C1CC(=O)N(c2ccccc2Cl)C1=O (centres undefined)
The inhibition of the first is higher: 0.5% for the first, -5.8% for the second.

First: CC(C(=O)Nc1nc2ccccc2s1)n1cc([N+](=O)[O-])cn1 (centres undefined)
Second: COc1ccc2nc(NC(=O)CNS(=O)(=O)c3cccs3)sc2c1
The inhibition of the first is higher: 11.5% for the first, 1.5% for the second.

Compared with `Cc1cc(C)c(S(=O)(=O)Nc2ccc3[nH]c(=O)[nH]c3c2)c(C)c1`, `CS(=O)(=O)Nc1ccc2[nH]c(=O)[nH]c2c1` is lower in inhibition: 4.4% for the first, 3.3% for the second.

Going from `N#C/C(=C\c1cccc(NC(=O)c2ccccc2Cl)c1)C(=O)NCCc1ccccc1` to `N#C/C(=C/c1ccc(CNS(=O)(=O)c2ccccc2)o1)C(=O)NCc1ccccc1`, the inhibition falls from 10.1% to 7.8%.

First: O=C(Cc1ccc(F)cc1)OCC(=O)c1cc2ccccc2o1
Second: CCc1ccc(C(=O)COC(=O)CCc2nc3ccccc3c(=O)[nH]2)cc1
The inhibition of the first is higher: 9% for the first, -28.6% for the second.

First: COc1ccc(-c2n[nH]c(C)c2-c2ccc(Cl)cc2)c(O)c1OC
Second: COc1ccc(-c2nc(N)ncc2-c2csc(C)n2)c(O)c1OC
The inhibition of the first is lower: 6.7% for the first, 6.8% for the second.

First: NS(=O)(=O)c1ccc(NC(=O)C2(c3ccccc3)CCCC2)cc1
Second: Cc1ccc(NC(=O)CN(C)S(=O)(=O)c2cccc3cccnc23)cc1
The inhibition of the first is lower: 1.9% for the first, 11.9% for the second.

Compared with `O=C(CSc1ccc(-c2ccccn2)nn1)c1ccccc1`, `O=C(CSc1ccc(-c2ccccn2)nn1)c1ccc([N+](=O)[O-])cc1` is higher in inhibition: -14.4% for the first, 3.7% for the second.

First: CSC1=N/C(=C\c2ccc(C)s2)C(=O)S1
Second: Cc1ccc(C(=O)CC2(O)C(=O)N(C)c3ccccc32)s1 (centres undefined)
The inhibition of the first is lower: 7% for the first, 8.1% for the second.

First: O=C(NC1CCCCCCC1)c1ccc2c(c1)N(Cc1ccc(F)cc1)C(=O)CS2=O (centres undefined)
Second: CC(=O)NC1C(=O)N=C(SCC(=O)NC2CCCCC2)NC1=O (centres undefined)
The inhibition of the first is higher: 0.6% for the first, -8.4% for the second.

First: NC(=S)Nn1c(CCC(=O)O)ccc1-c1ccccc1
Second: Cc1cccc(NCc2ccccc2O)c1C
The inhibition of the first is lower: 14.4% for the first, 29% for the second.

Going from `Cc1cccc2cc(C#N)c(SCc3nnc(-c4ccccc4[N+](=O)[O-])o3)nc12` to `Cc1nn(C)cc1C(=O)Nc1cc(Oc2ccc(Cl)cc2)cc([N+](=O)[O-])c1`, the inhibition falls from 11.1% to -2.9%.

First: C/C=C(\C)C(=O)NCCN1C2=NC[C@H](C(C)C)N2C[C@H]1Cc1ccc(O)cc1
Second: COCCNC(=O)/C(C#N)=C\c1ccc(CNS(=O)(=O)c2ccc(C)cc2)o1
The inhibition of the first is lower: 1.5% for the first, 6.2% for the second.

First: CC1(C)CC(=O)C(C2=NC(C)(C)Cc3ccccc32)=C(O)C1
Second: CC1=NC(C)(C)Cc2ccccc21
The inhibition of the first is lower: -4% for the first, 7.7% for the second.

Going from `O=S(=O)(/C=C/c1ccccc1)N1CCN(Cc2ccccc2)CC1` to `O=S(=O)(c1cccs1)N1CCN(c2ccccn2)CC1`, the inhibition rises from -1.6% to 5.9%.

First: CCN(C(=S)NCc1ccccc1)c1cccc2ccccc12
Second: CCN(C(=S)Nc1ccc(Oc2ccccc2)cc1)c1ccccc1
The inhibition of the first is higher: 6.3% for the first, 3.3% for the second.

Compared with `CN(C(=S)Nc1ccccc1)c1ccccc1`, `CCN(C(=S)Nc1cccnc1)c1ccccc1` is higher in inhibition: 3.2% for the first, 4% for the second.

Going from `Oc1cccc(NC(=S)Nc2cccnc2)c1` to `Oc1cccc(NC(=S)Nc2ccc(SC(F)F)cc2)c1`, the inhibition rises from 14.8% to 18.1%.

First: CN1CCC(N(C)C(=S)Nc2ccc(SC(F)F)cc2)CC1
Second: CC(=O)N1c2ccccc2C(C)(C)C2CCC(C)CC21 (centres undefined)
The inhibition of the first is lower: -2% for the first, 0.8% for the second.

Compared with `CN(Cc1ccccc1)C(=S)Nc1cccnc1`, `O=C(Cc1ccccc1)NCc1ccccn1` is lower in inhibition: 0.8% for the first, -4.7% for the second.

First: Cn1cnnc1SCc1nc(N)nc(Nc2ccccc2)n1
Second: O=C(O)c1ccc(Nc2ncnc3c2cnn3Cc2ccccc2)cc1
The inhibition of the first is lower: 0.3% for the first, 7.1% for the second.

Compared with `Cc1ccc(C)c(NC2=CC(=O)CC(C)(C)C2)c1C#N`, `COc1cccc(C2C(C(=O)Nc3nc4ccccc4s3)=C(C)NC3=C2C(=O)CC(C)(C)C3)c1OC` (centres undefined) is higher in inhibition: -12% for the first, -10.5% for the second.

Going from `Cc1ccc(NC(=O)Cn2cc(C(F)(F)F)cc(Cl)c2=O)cc1Cl` to `N=c1sccn1CC(=O)NCc1ccc(Cl)cc1Cl`, the inhibition falls from 3.2% to -8.6%.

Going from `C=CCn1c(Cc2cccs2)nnc1SCC(=O)Nc1ccc(OC)c(OC)c1` to `CCCn1nnnc1NC(=O)c1cc(Br)ccc1OC`, the inhibition falls from 5.9% to 0.2%.

Compared with `COc1ccc2c(C)c(Cl)c(=O)oc2c1`, `COc1ccc(OC)c([C@@H]2OCCC=C[C@H]2C)c1` is lower in inhibition: 3.5% for the first, -2.1% for the second.

Compared with `CCN(CC)CCN(C(=O)c1ccc([N+](=O)[O-])cc1)c1nc2ccc(OC)cc2s1`, `CCOc1ccc2nc(N(CCN(CC)CC)C(=O)c3cccc([N+](=O)[O-])c3)sc2c1` is higher in inhibition: 1.1% for the first, 33.9% for the second.

Compared with `C=CCNC(=O)c1cc(C(=O)C(C)c2ncc(C(F)(F)F)cc2Cl)c[nH]1` (centres undefined), `CCCn1nnnc1NC(=O)c1cc(Cl)ccc1Cl` is higher in inhibition: 0.9% for the first, 13.1% for the second.

Compared with `COC(=O)C1CCN(C2CC(=O)N(c3cc(C)cc(C)c3)C2=O)CC1` (centres undefined), `COC(=O)c1ccc(C(=O)OC)c(NC(=O)CN2CCCCC2)c1` is higher in inhibition: -1.3% for the first, 4.7% for the second.

First: Nn1c(COc2ccc(Cl)cc2)n[nH]c1=S
Second: Cc1ccc(OCc2n[nH]c(=S)n2N)cc1C
The inhibition of the first is higher: 12% for the first, 1.5% for the second.

First: O=C(NC1CCSC1=O)C1CCCCC1 (centres undefined)
Second: CC(=O)Nc1c(O)nc(SCC(=O)Nc2sc3c(c2C#N)CCCCCC3)[nH]c1=O
The inhibition of the first is lower: -2.2% for the first, 1.2% for the second.

Compared with `N#Cc1cc(-c2ccccc2)c[nH]c1=O`, `O=C(/C=C/NNC(=O)c1ccc(Cl)cc1)c1ccccc1` is lower in inhibition: 6.1% for the first, -4.1% for the second.

Compared with `c1cc(-c2ccncc2)ccn1`, `Cc1cccnc1NCc1ccc(O)c2ncccc12` is higher in inhibition: -8.5% for the first, 48.4% for the second.

First: O=C(COc1cccc2cccnc12)Nc1ccccc1
Second: Cc1ccc(O)c(CNc2cccc3cccnc23)c1
The inhibition of the first is lower: -7.8% for the first, 34.8% for the second.

Going from `O=C(c1cccnc1)N1CCN(c2ccc(Cl)cc2)CC1` to `C/C(N)=C(/C#N)C(=O)CSc1nn(-c2ccc(Cl)cc2)c(=S)s1`, the inhibition rises from -6.6% to 5.6%.

Compared with `O=c1c2ccccc2nc2c3ccccc3c(NCc3cccnc3)nn12`, `Oc1ccc(CNc2ccccc2F)c2cccnc12` is higher in inhibition: 6.3% for the first, 45.3% for the second.

Compared with `CCN(CC)C(=S)SCC(=O)c1ccccc1`, `CCN(CC)C(=S)SSC(=S)N(CC)CC` is lower in inhibition: 5.8% for the first, -2.4% for the second.

With `CC(C)CC(C(=O)NC1CCCCC1)N(Cc1cccs1)C(=O)c1snc(C(N)=O)c1N` (centres undefined) the inhibition was 101% (active).
In the case of `O=[N+]([O-])c1cccc(-c2noc(COc3ccccc3)n2)c1`, the inhibition was 57.3% (active).
In the case of `CCS(=O)(=O)Nc1ccc2[nH]c(=O)[nH]c2c1`, the inhibition was 52.1% (active).
With `COC1=C(N)C(=O)c2nc(-c3nc(C(=O)O)c(C)c(-c4ccc(OC)c(OC)c4O)c3N)ccc2C1=O` the inhibition was 56% (active).
For `O=C(CSc1ccc(-c2ccccn2)nn1)c1ccc(F)cc1`, the inhibition was 62.5% (active).
In the case of `Cc1ccc(S(=O)(=O)NCc2ccc(/C=C(/C#N)C(=O)NCc3ccccc3)o2)cc1`, the inhibition was 58.4% (active).
`CC1(C)Cc2ccccc2C2=NNC(=O)C2=N1` was tested, and the inhibition was 84% (active).
For `CN(C(=S)Nc1cccnc1)c1ccc(O)cc1`, the inhibition was 59.2% (active).
With `CN(C(=S)Nc1ccc(Oc2ccccc2)cc1)c1ccc(O)cc1` the inhibition was 64% (active).
In the case of `CN(C(=S)Nc1ccc(SC(F)F)cc1)c1ccc(O)cc1`, the inhibition was 77.2% (active).
With `CCN(C(=S)Nc1cccnc1)c1cccc2ccccc12` the inhibition was 61.2% (active).
With `CCN(CC)CCN(C(=O)c1cccc([N+](=O)[O-])c1)c1nc2ccc(OC)cc2s1` the inhibition was 56.7% (active).
For `COc1ccc(OCc2n[nH]c(=S)n2N)cc1`, the inhibition was 80.7% (active).
For `Nc1cc(-c2ccncc2)c[nH]c1=O`, the inhibition was 50.4% (active).
With `Cc1ccc(NC(=O)CN(C)C(=O)COc2cccc3cccnc23)cc1` the inhibition was 73% (active).
`CCCn1nnnc1NC(=O)c1ccc(C)cc1Cl` was tested, and the inhibition was 54.4% (active).
In the case of `CCN(CC)C(=S)SC1=CCS(=O)(=O)C1`, the inhibition was 102% (active).
In the case of `Cc1cccc(NCc2ccc(O)c3ncccc23)c1C`, the inhibition was 60.4% (active).
`CC(=O)NC1C(=O)N=C(SCC(=O)Nc2sc3c(c2C#N)CCCCCC3)NC1=O` (centres undefined) was tested, and the inhibition was 66.1% (active).
`CC(=O)N1c2ccccc2C2(O)N=C(C)SC12` (centres undefined) was tested, and the inhibition was 60.3% (active).
